# Screening data (PubChem)
# PI5P4Ka inh: qHTS for Inhibitors of phosphatidylinositol 5-phosphate 4-kinase (PI5P4K). Phosphatidylinositol 5-phosphate 4-kinase type-2 alpha (Homo sapiens), P48426. max response, %. 330,000 compounds, 1.2% hits. PI5P4Kalpha enzyme, ADP-Glo luminescence, 60 min; active compounds read low; active = max response of -50% or lower; inconclusive = between -30% and -50%; inactive = -30% or higher; also: value at the top dose of about 77 µM; % is scaled to controls: 0 for no effect and ±100 for the full control effect
# Target sequence (P48426 whole entry, looked up): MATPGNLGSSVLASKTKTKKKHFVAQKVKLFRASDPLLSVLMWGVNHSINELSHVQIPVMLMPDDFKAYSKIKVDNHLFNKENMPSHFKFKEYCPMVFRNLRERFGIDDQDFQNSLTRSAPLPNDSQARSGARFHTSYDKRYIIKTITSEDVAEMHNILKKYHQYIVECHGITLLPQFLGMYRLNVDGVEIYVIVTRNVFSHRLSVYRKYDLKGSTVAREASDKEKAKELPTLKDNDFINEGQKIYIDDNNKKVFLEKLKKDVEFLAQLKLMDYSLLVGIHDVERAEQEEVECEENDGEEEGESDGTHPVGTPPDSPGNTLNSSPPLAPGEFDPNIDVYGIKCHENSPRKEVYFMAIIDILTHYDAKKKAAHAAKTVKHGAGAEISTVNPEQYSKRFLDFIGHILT
#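 PI5P4Kalpha ADP-Glo assay; 5 microM ATP final; 60 min RT reaction; HEPES pH 7.4/EGTA/CHAPS, 5% DMSO; controls lacking substrate or enzyme; luminescent end-point.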
# HP1b chromo inh: HTS for Inhibitors of HP1-beta Chromodomain Interactions with Methylated Histone Tails; Potency, µM (series often up to 114 µM), inactives show top-dose activity change, negative = inhibition, actives largely listed as inhibitors; AlphaScreen HP1-beta / biotin-H3K9me3 peptide binding; AID 540317, 2011; 390,000 compounds, 0.56% hits; Chromobox protein homolog 1 (Homo sapiens), P83916; also: potency is read from the fitted curve at half-maximal effect; nearly all actives have a fitted effect of over 70% in size
#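 HP1-beta protein (50 nM final) preincubated 30 min at room temperature with biotinylated H3(1-18)K9me3 peptide (50 nM) in PBS pH 7.4, 0.01% Tween-20, then compound added for 30 min. AlphaScreen streptavidin donor/nickel chelate acceptor beads (10 ug/mL final), 30 min dark, luminescence read.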
# JMJD2A Tudor inh: qHTS Assay for Inhibitors of JMJD2A-Tudor Domain; Lysine-specific demethylase 4A (Homo sapiens), O75164; 390,000 compounds, 4.4% hits; AlphaScreen JMJD2A-Tudor / H3K4me3 peptide binding; Potency, µM (series often up to 114 µM), without a hit: at the top dose activity change, negative = inhibition, usual class: inhibitors; also: potency is read from the fitted curve at half-maximal effect; % is scaled to controls: 0 for no effect and ±100 for the full control effect; nearly all actives have a fitted effect of over 50% in size
# BAZ2B inh: qHTS Assay for Inhibitors of BAZ2B; Bromodomain adjacent to zinc finger domain protein 2B (Homo sapiens), Q9UIF8; AlphaScreen BAZ2B-H3K14Ac peptide displacement; Potency, µM (titrated, usually from 114 µM), for inactives: at the top dose activity change, negative = inhibition, hits mostly inhibitors; 360,000 compounds, 4.4% hits; also: potency is read from the fitted curve at half-maximal effect; % is scaled to controls: 0 for no effect and ±100 for the full control effect; nearly all actives have a fitted effect of over 60% in size
#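 AlphaScreen luminescence quantifies BAZ2B engagement of H3K14Ac peptide; the protein and biotinylated peptide are both at 50 nM final, buffer PBS pH 7.4 with 0.01% Tween-20, all steps at room temperature.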
# G9a inh: qHTS Assay for Inhibitors of Histone Lysine Methyltransferase G9a; G9a H3K9 monomethylation, AlphaScreen, 2 h; Potency, µM (top dose mostly 102 µM), for the others: at the highest dose activity, negative = inhibition, actives largely listed as inhibitors; 350,000 compounds, 8.8% hits; AID 504332, 2011; also: potency is read from the fitted curve at half-maximal effect; % is scaled to controls: 0 for no effect and ±100 for the full control effect; nearly all actives have a fitted effect of over 75% in size
# Target sequence (Q96KQ7 913-1193 limits assumed): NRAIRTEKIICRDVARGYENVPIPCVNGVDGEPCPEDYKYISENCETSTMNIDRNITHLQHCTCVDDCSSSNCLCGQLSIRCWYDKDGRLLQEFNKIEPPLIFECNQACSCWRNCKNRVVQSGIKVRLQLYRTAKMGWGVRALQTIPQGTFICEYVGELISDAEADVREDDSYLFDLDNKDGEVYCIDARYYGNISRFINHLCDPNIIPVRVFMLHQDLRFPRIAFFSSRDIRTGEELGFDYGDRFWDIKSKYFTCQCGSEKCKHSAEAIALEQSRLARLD
#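 Methyltransferase reactions run at room temperature for 2 h (20 nM enzyme, 500 nM biotin-H3K9 peptide, 20 uM SAM) after a 15 min compound preincubation; product detected by AlphaScreen beads and anti-H3K9me1 antibody.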
# PLK1 PBD inh: qHTS for Inhibitors of PLK1-PDB (polo-like kinase 1 - polo-box domain): Primary Screen; Serine/threonine-protein kinase PLK1 (Homo sapiens), P53350; Plk1 PBD binding of FITC phosphopeptide, fluorescence polarization; Potency, µM, for inactives: max response, negative = inhibition, hits mostly inhibitors; 360,000 compounds, 2.8% hits; also: potency is read from the fitted curve at half-maximal effect; series mostly up to about 57 µM; % is scaled to controls: 0 for no effect and ±100 for the full control effect; nearly all actives have a fitted effect of over 65% in size
# An asterisk follows results filed as active; ? = inconclusive; · = no result shown; [ ] = dose if it differs, or a comment. Shown are actives, neighbours in structure and some others; about 12% of the full set was active somewhere. Unless noted, calls follow the shape of the dose curve; as a rule, active = well fitted curve in the direction sought with a large enough effect; inconclusive = small, poorly fitted or top-dose-only effect, or another doubt; inactive = no such curve, though single readings can be large; an effect the other way counts as inactive or inconclusive.
SMILES,PI5P4Ka inh,HP1b chromo inh,JMJD2A Tudor inh,BAZ2B inh,G9a inh,PLK1 PBD inh
COc1ccc(C2Nc3ccccc3C(=O)N2Cc2cccc(Cl)c2)cc1COc1ccc(NC(C)=O)cc1 (configuration not stated),·,·,-31%,·,·,·
CCN(Cc1ccccc1)C(=O)Cn1cnc2c1c(=O)n(C)c(=O)n2C,·,28%,-6%,-21%,-29%[59 µM],-6%
COc1cc(-c2cc(-c3ccc(O)cc3)nc(N)c2C#N)ccc1O,-51*,33%,-20%,?,1%,-8%
O=C(NNc1ccc([N+](=O)[O-])cc1)C1C2CCCCC21 (configuration not stated),-13,22%,-20%,-7%,89µM*,6%
C=CCNc1cccc(Br)c1,-1,54%,6%,·,·,-3%
CCN(CC)CCN(C(=O)c1ccc(C(=O)c2ccccc2)cc1)c1nc2ccc(OC)cc2s1,-6,0%,?,?,45µM*,-1%
COCCNC(=O)C1(C)CCN(C(=O)c2sc(-c3ccccc3)nc2C)C1 (configuration not stated),-3,·,·,·,·,-3%
O=P(O)(O)C(O)(Cc1cccnc1)P(=O)(O)O,·,·,·,·,18µM*,·
O=C(N/N=C/c1cc(Cl)ccc1O)c1ccc(Br)cc1,-15,29%,25µM*,?,6%[59 µM],-8%
Cc1csc(SCC(=O)N(C)C2CCS(=O)(=O)C2)n1 (configuration not stated),-1,42%,7%,-2%,-37%,7%
CN(Cc1cccnc1)Cc1c(C(=O)N2CCc3ccccc3C2)nc2ccc(Cl)cn12,-3,30%,-21%,-23%,50µM*,-9%
Cc1ccc(-c2csc3nc(-c4ccncc4)[nH]c(=O)c23)cc1,-4,17%,-20%[11.4 µM],-2%,?,17µM*
COc1ccc(N2CCN(C(=O)C3CCN(S(=O)(=O)c4cccc5nonc45)CC3)CC2)cc1,·,2%,-31%,79µM*,?,·
Cc1oc(-c2ccc(Cl)cc2)nc1CS(=O)CC(=O)NCCc1ccccc1 (configuration not stated),·,20%,-27%,-13%,6%[59 µM],·
C[N+]1(CC#CC(O)(c2ccccc2)c2ccccc2)CCCC1,-8,5%,?,-32%,8.9µM*,-11%
Cc1ccc(C(=O)CCC(=O)OC(C)C(=O)NC2CCCCC2C)cc1 (configuration not stated),1,23%,3%,-3%,2%[12.7 µM],-17%
CC(=O)N1CC(C)Sc2ccc(S(=O)(=O)NCCc3cccc(C)c3)cc21 (configuration not stated),-20,18%,?,-19%,-13%,12µM*
Cc1ccc[n+](CC(=O)c2ccc(NC(=O)c3ccccc3)cc2)c1,-7,38%,-8%,-4%,-6%,-7%
C[C@@H]1CN([C@H](C)CO)S(=O)(=O)c2ccc(C#Cc3ccccc3F)cc2O[C@H]1CN(C)C(=O)c1ccc2c(c1)OCO2,-1,·,·,·,·,-11%
CC(C)[C@H](NC(=O)OCc1ccccc1)C(=O)OCC(=O)N1CCCCC1,1,32%,-7%,·,·,-9%
Cc1ccc2ccc(C(Nc3ccccn3)c3ccccc3)c(O)c2n1 (configuration not stated),-14,4%,?,?,14µM*,?
Cc1ccc(/C=C2\C(=N)N3N=C(CC(=O)N4CCCCC4)SC3=NC2=O)cc1,-9,31%,-24%,-15%[57.1 µM],14%,?
Cc1cccc(C)c1Nc1nnc(SCc2nc3ccccc3s2)s1,-13,20%,-29%,-1%,8.9µM*,-24%
CC1=CC(C)(C)n2c(O)c(N=N)c3cc(C)cc1c32,3,?,50µM*,45µM*,?,0%
Cc1cccc(NC(=O)NNS(=O)(=O)c2ccc(F)cc2)c1,-2,19%,-16%,1%,20%[59 µM],-4%
SMILES,PI5P4Ka inh,HP1b chromo inh,JMJD2A Tudor inh,BAZ2B inh,G9a inh,PLK1 PBD inh
COc1ccc(C)cc1N1C(=N)/C(=C2/Nc3ccccc3S2)C(c2ccccc2)C1=O (configuration not stated),5,?,?,?,10µM*,?
COc1ccc(-n2c(Cc3cccn3C)nnc2SCC(=O)Nc2cc(Cl)ccc2OC)cc1,0,-23%,?,?,40µM*,-4%
CCCC(c1nnnn1C1CCCC1)N1CCN(c2ccccc2F)CC1 (configuration not stated),-5,32%,-5%[11.4 µM],-30%,50µM*,?
CCN(CC)C(=O)Cn1cnc2sc(C)c(S(=O)(=O)N3CCC(C)CC3)c2c1=O,-5,40%,11%,9%,32%,1%
C=CCn1c(C(C)NC(=O)c2ccccc2)n[nH]c1=S (configuration not stated),·,18%,10µM*,-2%,·,-5%
COc1cc2c(C#N)c(N3CCN(c4ccccc4OC)CC3)nc(N)c2c(N)n1,-12,-11%,-31%,?,?,0%
COc1cccc(CN2CCC2(C)C(=O)NCCc2ccccn2)c1OC (configuration not stated),1,·,·,·,·,-7%
NC(=O)C[C@H](N)c1cn([C@@H](CC(N)=O)C(=O)N2CCNCC2)nn1,-17,-4%,79µM*,?,-15%[2.33 µM],-2%
COc1ccc(C(=O)NNC(=O)c2ccccn2)cc1,-57*,38%,8%,-3%,-1%,2%
COc1cccc(N2C(=O)Nc3ccc(Br)cc3C2(O)C(=O)NCCCN(C)C)c1 (configuration not stated),0,13%,-6%,-1%,7%[12.7 µM],0%
COCC1CCN(Cc2cn[nH]c2-c2ccc(OC)cc2F)C1 (configuration not stated),1,29%,-15%,-5%,23%,-7%
CCn1c2ccccc2c2cc(/C=N/n3cn[nH]c3=S)ccc21,·,-33%,18µM*,?,0%[0.501 µM],-18%
CCC(CC)c1nnc(NC(=O)C2CC(=O)N(CCc3ccc(OC)c(OC)c3)C2)s1 (configuration not stated),-6,12%,-12%,9%,-5%,2%
CCOc1ccc(C(C)=O)cc1CN1C(=O)c2ccccc2S1(=O)=O,5,40%,-6%,-24%,-9%,-5%
